Assay results reported in ChEMBL document CHEMBL1961873, “Compounds: GSK PKIS; Assays: Nanosyn kinase panel” (2012).
“And” between values parts separate entries of the source, which are not always exact repeats. Equal entries are not always repeated.

Key:
[1] = target: Calcium/calmodulin-dependent protein kinase type II subunit alpha (Homo sapiens) (UniProt Q9UQM7); conditions: at 1 µM;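 also: reported value is a mean percent inhibition of CAMK2A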
[2] = target: Calcium/calmodulin-dependent protein kinase type II subunit delta (Homo sapiens) (UniProt Q13557); conditions: at 0.1 µM
[3] = target: Calcium/calmodulin-dependent protein kinase type II subunit delta (Homo sapiens) (UniProt Q13557); conditions: at 1 µM
[4] = target: T1, Calcium/calmodulin-dependent protein kinase type IV (Homo sapiens) (UniProt Q16566); conditions: at 0.1 µM
T1 sequence (whole entry): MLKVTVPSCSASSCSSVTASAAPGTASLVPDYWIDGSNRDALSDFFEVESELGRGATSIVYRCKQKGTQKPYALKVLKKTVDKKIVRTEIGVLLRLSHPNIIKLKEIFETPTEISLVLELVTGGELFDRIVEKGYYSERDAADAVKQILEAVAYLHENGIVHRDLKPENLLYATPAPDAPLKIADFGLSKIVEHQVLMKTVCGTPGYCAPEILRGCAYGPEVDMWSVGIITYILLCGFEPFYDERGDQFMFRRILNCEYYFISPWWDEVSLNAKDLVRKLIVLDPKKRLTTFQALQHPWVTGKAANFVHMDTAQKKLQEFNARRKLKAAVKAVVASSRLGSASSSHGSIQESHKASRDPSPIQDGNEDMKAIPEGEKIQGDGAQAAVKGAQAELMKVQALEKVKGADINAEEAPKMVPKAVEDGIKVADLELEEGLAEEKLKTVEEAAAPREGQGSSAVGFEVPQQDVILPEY

[5] = target: T1, Calcium/calmodulin-dependent protein kinase type IV (Homo sapiens); conditions: at 1 µM
[6] = target: T2, Serine/threonine-protein kinase Chk1 (Homo sapiens) (UniProt O14757); conditions: at 0.1 µM
T2 sequence (whole entry): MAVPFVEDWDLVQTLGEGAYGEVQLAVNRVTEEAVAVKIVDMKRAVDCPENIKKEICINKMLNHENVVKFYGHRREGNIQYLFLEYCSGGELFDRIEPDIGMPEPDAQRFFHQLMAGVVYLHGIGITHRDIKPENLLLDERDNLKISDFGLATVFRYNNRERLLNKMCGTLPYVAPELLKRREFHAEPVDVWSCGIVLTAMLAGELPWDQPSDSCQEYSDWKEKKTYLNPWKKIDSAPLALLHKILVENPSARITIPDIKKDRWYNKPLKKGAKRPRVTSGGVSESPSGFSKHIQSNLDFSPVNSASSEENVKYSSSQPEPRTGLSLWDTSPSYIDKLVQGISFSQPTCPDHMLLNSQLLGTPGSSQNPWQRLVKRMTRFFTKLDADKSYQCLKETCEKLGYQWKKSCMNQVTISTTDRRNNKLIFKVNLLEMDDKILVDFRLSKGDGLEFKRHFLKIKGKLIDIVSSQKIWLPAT

[7] = target: T2, Serine/threonine-protein kinase Chk1 (Homo sapiens); conditions: at 1 µM
[8] = target: Serine/threonine-protein kinase Chk2 (Homo sapiens) (UniProt O96017); conditions: at 0.1 µM
[9] = target: Serine/threonine-protein kinase Chk2 (Homo sapiens) (UniProt O96017); conditions: at 1 µM
[10] = target: Death-associated protein kinase 1 (Homo sapiens) (UniProt P53355); conditions: at 0.1 µM
[11] = target: Death-associated protein kinase 1 (Homo sapiens) (UniProt P53355); conditions: at 1 µM
[12] = target: T3, Serine/threonine-protein kinase DCLK2 (Homo sapiens) (UniProt Q8N568); conditions: at 0.1 µM
T3 sequence (whole entry): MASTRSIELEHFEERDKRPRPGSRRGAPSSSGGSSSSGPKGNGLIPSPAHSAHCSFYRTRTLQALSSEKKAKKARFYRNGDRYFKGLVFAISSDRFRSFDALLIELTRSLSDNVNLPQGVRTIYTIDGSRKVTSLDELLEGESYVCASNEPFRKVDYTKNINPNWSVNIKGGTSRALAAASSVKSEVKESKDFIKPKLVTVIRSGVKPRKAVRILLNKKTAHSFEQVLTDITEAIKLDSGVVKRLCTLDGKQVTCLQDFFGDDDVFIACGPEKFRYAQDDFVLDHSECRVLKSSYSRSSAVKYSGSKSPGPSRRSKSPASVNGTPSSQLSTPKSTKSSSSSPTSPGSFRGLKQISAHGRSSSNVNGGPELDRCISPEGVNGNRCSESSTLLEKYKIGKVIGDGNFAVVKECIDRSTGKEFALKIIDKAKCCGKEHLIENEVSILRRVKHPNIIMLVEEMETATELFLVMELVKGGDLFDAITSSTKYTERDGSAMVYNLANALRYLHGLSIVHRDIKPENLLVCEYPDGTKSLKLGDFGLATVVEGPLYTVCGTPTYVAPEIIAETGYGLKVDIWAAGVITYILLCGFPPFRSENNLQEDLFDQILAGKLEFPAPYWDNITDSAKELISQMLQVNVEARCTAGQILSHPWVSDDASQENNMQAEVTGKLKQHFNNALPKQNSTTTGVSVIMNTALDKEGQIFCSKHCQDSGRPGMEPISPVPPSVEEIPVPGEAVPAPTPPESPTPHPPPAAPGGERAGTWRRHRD

[13] = target: T3, Serine/threonine-protein kinase DCLK2 (Homo sapiens); conditions: at 1 µM
[14] = target: MAP kinase-activated protein kinase 2 (Homo sapiens) (UniProt P49137); conditions: at 0.1 µM
[15] = target: MAP kinase-activated protein kinase 2 (Homo sapiens) (UniProt P49137); conditions: at 1 µM
[16] = target: MAP kinase-activated protein kinase 3 (Homo sapiens) (UniProt Q16644); conditions: at 0.1 µM
[17] = target: MAP kinase-activated protein kinase 3 (Homo sapiens) (UniProt Q16644); conditions: at 1 µM
[18] = target: Serine/threonine-protein kinase MARK1 (Homo sapiens) (UniProt Q9P0L2); conditions: at 0.1 µM
[19] = target: Serine/threonine-protein kinase MARK1 (Homo sapiens) (UniProt Q9P0L2); conditions: at 1 µM
[20] = target: MAP/microtubule affinity-regulating kinase 3 (Homo sapiens) (UniProt P27448); conditions: at 0.1 µM;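 also: mean percent inhibition of MARK3 kinase activity, measured within the GSK PKIS screening panel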
MAP/microtubule affinity-regulating kinase 3 (Homo sapiens), sequence (P27448 whole entry, looked up): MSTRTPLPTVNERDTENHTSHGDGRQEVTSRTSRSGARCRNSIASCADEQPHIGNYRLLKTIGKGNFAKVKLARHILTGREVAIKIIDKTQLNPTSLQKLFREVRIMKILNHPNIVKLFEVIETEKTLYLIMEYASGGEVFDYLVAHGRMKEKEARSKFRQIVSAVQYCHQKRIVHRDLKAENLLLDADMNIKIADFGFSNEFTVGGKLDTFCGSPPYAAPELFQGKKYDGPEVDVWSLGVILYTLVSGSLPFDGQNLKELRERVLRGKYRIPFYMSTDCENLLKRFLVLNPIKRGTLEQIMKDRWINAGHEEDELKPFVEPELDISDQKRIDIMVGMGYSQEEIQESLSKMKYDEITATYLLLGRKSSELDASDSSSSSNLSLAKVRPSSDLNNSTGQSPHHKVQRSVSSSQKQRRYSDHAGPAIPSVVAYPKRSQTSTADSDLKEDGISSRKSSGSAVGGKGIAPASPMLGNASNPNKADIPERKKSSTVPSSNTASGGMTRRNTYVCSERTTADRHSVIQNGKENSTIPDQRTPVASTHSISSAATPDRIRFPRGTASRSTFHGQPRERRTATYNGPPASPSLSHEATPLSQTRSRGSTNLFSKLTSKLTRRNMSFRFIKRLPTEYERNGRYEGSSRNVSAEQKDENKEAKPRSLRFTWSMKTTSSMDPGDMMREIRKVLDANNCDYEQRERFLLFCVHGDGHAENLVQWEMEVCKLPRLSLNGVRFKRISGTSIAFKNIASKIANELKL

Serine/threonine-protein kinase Chk2 (Homo sapiens), sequence (O96017 whole entry): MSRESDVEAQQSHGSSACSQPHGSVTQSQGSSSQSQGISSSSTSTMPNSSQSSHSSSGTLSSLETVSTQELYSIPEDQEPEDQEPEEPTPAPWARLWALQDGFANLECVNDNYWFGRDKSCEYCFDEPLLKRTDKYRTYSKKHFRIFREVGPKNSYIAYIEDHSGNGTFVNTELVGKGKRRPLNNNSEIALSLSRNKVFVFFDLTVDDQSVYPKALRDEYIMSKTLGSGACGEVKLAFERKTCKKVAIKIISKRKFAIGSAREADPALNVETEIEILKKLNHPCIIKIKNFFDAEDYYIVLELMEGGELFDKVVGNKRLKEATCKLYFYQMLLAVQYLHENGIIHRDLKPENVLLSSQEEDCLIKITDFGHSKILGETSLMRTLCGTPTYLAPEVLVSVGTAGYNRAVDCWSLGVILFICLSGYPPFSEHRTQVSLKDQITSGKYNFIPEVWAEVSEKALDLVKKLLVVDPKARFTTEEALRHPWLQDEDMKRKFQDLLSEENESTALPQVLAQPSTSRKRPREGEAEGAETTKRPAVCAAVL
Serine/threonine-protein kinase MARK1 (Homo sapiens), sequence (Q9P0L2 whole entry, looked up): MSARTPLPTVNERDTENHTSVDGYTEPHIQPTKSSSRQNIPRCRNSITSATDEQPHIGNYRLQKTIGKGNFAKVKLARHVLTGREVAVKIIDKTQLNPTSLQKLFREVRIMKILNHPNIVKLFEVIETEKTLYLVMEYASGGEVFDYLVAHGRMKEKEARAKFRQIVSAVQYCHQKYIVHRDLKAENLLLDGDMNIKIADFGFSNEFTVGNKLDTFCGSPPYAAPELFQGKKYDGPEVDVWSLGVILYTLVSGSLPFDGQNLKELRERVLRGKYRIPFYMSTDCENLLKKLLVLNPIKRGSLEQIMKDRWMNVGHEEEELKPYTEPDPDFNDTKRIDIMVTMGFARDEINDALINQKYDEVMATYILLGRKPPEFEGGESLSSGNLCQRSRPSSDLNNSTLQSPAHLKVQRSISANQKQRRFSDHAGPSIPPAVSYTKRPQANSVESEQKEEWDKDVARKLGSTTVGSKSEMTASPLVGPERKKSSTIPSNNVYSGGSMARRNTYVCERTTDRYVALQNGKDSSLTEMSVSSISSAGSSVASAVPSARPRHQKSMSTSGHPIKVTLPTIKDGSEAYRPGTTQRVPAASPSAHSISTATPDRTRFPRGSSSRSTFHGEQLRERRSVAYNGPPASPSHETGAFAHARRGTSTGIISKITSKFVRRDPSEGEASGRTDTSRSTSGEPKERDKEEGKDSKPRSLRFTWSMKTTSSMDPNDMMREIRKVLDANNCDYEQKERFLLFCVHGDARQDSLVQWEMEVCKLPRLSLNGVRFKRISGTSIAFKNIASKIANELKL
Calcium/calmodulin-dependent protein kinase type II subunit delta (Homo sapiens), sequence (Q13557 whole entry): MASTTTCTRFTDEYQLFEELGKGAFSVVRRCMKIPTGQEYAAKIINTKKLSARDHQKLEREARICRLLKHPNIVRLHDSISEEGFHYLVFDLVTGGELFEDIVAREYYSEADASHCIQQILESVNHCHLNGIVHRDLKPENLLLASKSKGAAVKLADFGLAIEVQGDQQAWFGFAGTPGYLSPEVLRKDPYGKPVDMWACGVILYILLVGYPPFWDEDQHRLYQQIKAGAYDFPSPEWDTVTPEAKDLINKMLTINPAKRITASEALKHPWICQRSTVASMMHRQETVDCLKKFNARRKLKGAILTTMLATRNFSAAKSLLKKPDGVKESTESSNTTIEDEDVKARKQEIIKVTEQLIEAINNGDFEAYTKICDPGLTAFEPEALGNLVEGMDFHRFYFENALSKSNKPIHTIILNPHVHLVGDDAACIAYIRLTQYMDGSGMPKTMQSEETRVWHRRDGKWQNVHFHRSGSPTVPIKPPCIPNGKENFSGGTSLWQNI
MAP kinase-activated protein kinase 3 (Homo sapiens), sequence (Q16644 whole entry, looked up): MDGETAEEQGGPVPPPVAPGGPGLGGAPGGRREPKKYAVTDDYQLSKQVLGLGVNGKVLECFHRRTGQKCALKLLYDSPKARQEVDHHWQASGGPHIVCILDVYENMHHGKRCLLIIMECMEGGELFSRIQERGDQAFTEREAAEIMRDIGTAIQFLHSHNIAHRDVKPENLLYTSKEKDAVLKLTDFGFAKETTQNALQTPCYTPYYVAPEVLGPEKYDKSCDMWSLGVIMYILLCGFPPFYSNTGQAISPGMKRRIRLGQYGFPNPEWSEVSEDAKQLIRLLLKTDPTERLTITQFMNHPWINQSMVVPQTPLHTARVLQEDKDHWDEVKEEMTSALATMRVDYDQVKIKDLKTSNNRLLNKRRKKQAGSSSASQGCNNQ
Calcium/calmodulin-dependent protein kinase type II subunit alpha (Homo sapiens), sequence (Q9UQM7 whole entry): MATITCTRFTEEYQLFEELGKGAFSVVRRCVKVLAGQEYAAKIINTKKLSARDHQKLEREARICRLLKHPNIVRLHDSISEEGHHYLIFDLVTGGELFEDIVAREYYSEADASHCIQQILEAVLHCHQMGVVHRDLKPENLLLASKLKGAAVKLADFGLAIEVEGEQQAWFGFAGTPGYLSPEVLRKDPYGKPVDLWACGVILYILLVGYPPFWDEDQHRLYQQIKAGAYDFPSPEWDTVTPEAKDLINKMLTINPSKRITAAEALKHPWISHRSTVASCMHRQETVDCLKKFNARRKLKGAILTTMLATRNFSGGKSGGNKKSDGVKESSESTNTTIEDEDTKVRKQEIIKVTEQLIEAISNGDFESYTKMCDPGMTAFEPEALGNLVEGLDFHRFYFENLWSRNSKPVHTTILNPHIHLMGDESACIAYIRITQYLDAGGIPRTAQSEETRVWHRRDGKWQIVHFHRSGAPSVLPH
MAP kinase-activated protein kinase 2 (Homo sapiens), sequence (P49137 whole entry, looked up): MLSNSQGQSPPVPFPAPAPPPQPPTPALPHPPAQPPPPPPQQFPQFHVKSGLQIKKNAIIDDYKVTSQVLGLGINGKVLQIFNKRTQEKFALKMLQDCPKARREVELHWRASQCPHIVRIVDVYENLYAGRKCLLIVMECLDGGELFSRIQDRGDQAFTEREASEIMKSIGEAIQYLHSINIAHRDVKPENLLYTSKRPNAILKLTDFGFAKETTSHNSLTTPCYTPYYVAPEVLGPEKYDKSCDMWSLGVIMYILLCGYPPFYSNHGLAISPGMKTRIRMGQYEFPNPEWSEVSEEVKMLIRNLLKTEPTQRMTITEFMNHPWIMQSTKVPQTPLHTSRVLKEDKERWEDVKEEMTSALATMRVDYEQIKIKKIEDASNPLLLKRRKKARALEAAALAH

Structure (SMILES)	inhibition [1]	inhibition [2]	inhibition [3]	inhibition [4]	inhibition [5]	inhibition [6]	inhibition [7]	inhibition [8]	inhibition [9]	inhibition [10]	inhibition [11]	inhibition [12]	inhibition [13]	inhibition [14]	inhibition [15]	inhibition [16]	inhibition [17]	inhibition [18]	inhibition [19]	inhibition [20]
CC1=C(C(=O)Nc2ccc3[nH]ncc3c2)C(c2ccc(F)cc2)N=C(c2ccc(C(F)(F)F)nc2)N1 (stereo not given)	2.04%	0.67%	3.6%	0.82%	1.17%	0.19%	3.03%	1.5%	2.24%	0.86%	0.67%	-2.05%	4.18%	1.36%	0.33%	1.46%	3.59%	1.66%	4.38%	1.04%
CN1CCN(Cc2ccc(-c3cc4ncnc(Nc5ccc(OCc6cccc(F)c6)c(Cl)c5)c4s3)o2)CC1	5.07% and 4.38%	1.16% and 3.96%	3.36% and 5.38%	-0.07% and -1.54%	2.1% and 1.05%	8.64% and 3.56%	7.78% and 8.12%	9.39% and 5.57%	28.6% and 26.4%	9.3% and 6.62%	8.26% and 8.39%	-1.96% and 1.28%	-0.55% and 0.13%	3.34% and 2.08%	3.32% and 2.11%	10.6% and 4.26%	13% and 4.01%	2.62% and 3.44%	6.17% and 6%	1.67% and 1.64%
Nc1ncnc2occ(-c3ccc(NC(=O)Nc4cc(C(F)(F)F)ccc4F)cc3)c12	3.84% and -2.75%	3.01% and -3.72%	4.94% and 0.29%	0.92% and -1.47%	6.17% and 0.48%	3.39% and 0.89%	3.36% and 1.22%	0.48% and -3.48%	2.69% and -1.74%	3.18% and 0.64%	4.75% and 1.06%	3.65% and -1.65%	-4.63%	1.16% and -1.74%	1.1% and -1.65%	3.46% and -1.38%	13.9% and 7.55%	1.91% and -0.63%	3.01% and -0.26%	1.57% and -1.4%
CS(=O)(=O)CCNCc1ccc(-c2ccc3ncnc(Nc4ccc(OCc5ccccc5)cc4)c3c2)o1	-1%	2.72%	1.68%	2.07%	-0.36%	-1.5%	0.28%	3.41%	12.9%	3.08%	1.36%	1.31%	1.03%	1.2%	0.72%	3.13%	2.48%	3.03%	2.05%	0.62%
CCS(=O)(=O)c1ccc(OC)c(Nc2ncc(-c3cccc(F)c3)o2)c1	5.43%	4.73%	10.6%	-0.92%	1.07%	3.94%	12.9%	2.75%	4.65%	7.21%	7%	1.71%	1.48%	2.52%	3.2%	7.02%	7.04%	1.75%	4.44%	3.77%
